Screens (PubChem BioAssay)
An excerpt weighted towards active compounds, which were near 1.6% of everything screened.
dFosB activator: enhances mouse delta FosB homodimer DNA binding; P13346; activation, % at 25 µM; AID 493131; 340,000 compounds, 0.99% hits; purified delta FosB, TAMRA-CDK5 oligo fluorescence polarization; percent of positive-control signal above neutral wells;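 active means mean activation above about 17%, with every replicate also reaching it, limit read from the data, passing the limit was not always enough; inconclusive means only one of the two conditions met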
Bfl-1 A1 inh: inhibitors of the anti-apoptotic protein A1, read as caspase activation; MEF A1-2A-BIM cells, Caspase-Glo 3/7 luminescence, 3 h; percent of clofoctol response, vehicle zero; caspase activation, % (test concentration not listed); AID 2462; 330,000 compounds, 0.066% hits;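 active means over half of replicate activation scores above 10%, or exactly half above 10 with the replicate mean above 10; inconclusive means replicate mean below 10 yet half the replicates above 10; inactive means over half of replicates below 10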
Dyrk1A ADPGlo: inhibitors of rat Dyrk1A kinase | Q63470 | ADP-Glo luminescence, NFATc1 peptide | inhibition, % at 12.5 µM | 310,000 compounds, 0.43% hits | AID 504441; in the data active means inhibition above about 50%;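 further: plate controls were vehicle with enzyme for no effect and no enzyme for full effect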
Beta2AR agonist: agonists of human beta-2 adrenergic receptor inducing internalization. 340,000 compounds, 0.43% hits. response, % (no concentration beside the values). Am2.2-beta2AR cells, FAP receptor internalization, flow cytometry;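 active means response above a set limit, near 3 SD of response in nonfluorescent compounds, cut at about 42% in these data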
Target sequence (P07550 whole entry, looked up): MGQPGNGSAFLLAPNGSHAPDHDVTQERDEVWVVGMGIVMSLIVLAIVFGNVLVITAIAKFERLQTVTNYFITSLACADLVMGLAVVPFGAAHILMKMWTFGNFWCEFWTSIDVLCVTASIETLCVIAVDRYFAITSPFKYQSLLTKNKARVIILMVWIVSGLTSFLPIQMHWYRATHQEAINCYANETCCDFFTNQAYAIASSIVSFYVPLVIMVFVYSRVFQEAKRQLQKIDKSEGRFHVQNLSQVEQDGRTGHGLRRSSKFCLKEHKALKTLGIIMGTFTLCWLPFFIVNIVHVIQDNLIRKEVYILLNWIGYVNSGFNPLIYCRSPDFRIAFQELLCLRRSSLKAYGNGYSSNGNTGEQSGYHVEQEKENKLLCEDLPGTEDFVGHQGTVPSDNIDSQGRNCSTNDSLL
Beta2AR ag CP1: activates human beta-2 adrenergic receptor. shares compounds with Beta2AR agonist. Am2.2-beta2AR cells, FAP surface receptor, flow cytometry; stronger effect = lower value. percent response (surface receptor), % at 10 µM. 1,100 compounds, 25% hits. AID 540358;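 active means surface receptor percent response at or below 58%, roughly 3 SD from nonfluorescent compounds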
B2AR FAP counter: fluorescence artifact in beta-2AR agonist FAP counterscreen; shares compounds with Beta2AR agonist; Am2.2 cells, FAP fluorogen flow cytometry; stronger effect = lower value; calls only at 10 µM; 1,100 tested, under 10 active;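 active means percent response below a set limit in fluorescence channel 1 and below 50% in channel 8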
* hit, by the source's call; i = inactive; u = inconclusive; x = no result shown.

SMILES | dFosB activator | Bfl-1 A1 inh | Dyrk1A ADPGlo | Beta2AR agonist | Beta2AR ag CP1 | B2AR FAP counter
Cc1ccccc1N=C/C=C1/C=C(c2ccccc2)OC(C)(C)O1 | -8 | -1 | -13 | 43* | 85 | i
CC(C)c1nc2oc3c(N(C)CCO)ncnc3c2c2c1CCC2 | -21 | -1 | 6 | -10 | 148 | i
COc1cccc(CN2CCC(Oc3ccc(C(=O)N4CCCCC4)cc3)CC2)c1 | -3 | 2 | 0 | 19 | 118 | i
O=C(Nc1nnc(C2CC2)s1)c1cccnc1Oc1ccc(Cl)cc1 | -15 | 0 | -3 | -12 | x | x
CC1(C)Cc2c(c(-c3ccco3)nc3sc4c(NCCCO)ncnc4c23)CO1 | -36 | 0 | 1 | 111* | 26* | i
Cc1cnn(-c2nc(-c3ccccc3)cc(-c3ccccc3)n2)c1 | -48 | x | -2 | 42* | 16* | i
CC(C)(C)c1ccc(OCC(=O)Nc2ccc(-c3nc4cccnc4o3)cc2)cc1 | -6 | 0 | -4 | 110* | 40* | i
c1ccc(CNc2nc(N3CCN(Cc4ccccc4)CC3)nc3ccccc23)cc1 | x | 0 | x | 16 | 98 | i
Cc1cccc(NC(=S)N2CCN(S(C)(=O)=O)CC2)c1 | -7 | 0 | -10 | 8 | x | x
CC1CCN(C(=O)C(C)Sc2nc(-c3ccccc3)cc(C(F)(F)F)n2)CC1 (stereo not drawn) | 0 | 0 | 3 | 15 | 111 | i
COc1ccc(N2CCN(C(=O)CN(C)S(=O)(=O)c3cc(C)ccc3OC)CC2)cc1 | -11 | 0 | -7 | 4 | 91 | i
COc1ccc(CCN2CCCn3c2nc2c3c(=O)n(CC(C)C)c(=O)n2C)cc1OC | -7 | 1 | 4 | -8 | x | x
O=C(c1ccc(OC2CCN(Cc3ccc(C(F)(F)F)cc3)CC2)cc1)N1CCCCC1 | -22 | 0 | -2 | 62* | 8.5* | i
O=S(=O)(/C(=C/c1ccc(C(F)(F)F)cc1)c1nc2ccccc2[nH]1)c1ccccc1 | -6 | 1 | -7 | 22 | x | x
COC(=O)CN1C(=O)S/C(=C/c2ccc(N3CCCCC3)o2)C1=O | 2 | 2 | 5 | i | x | x
Cc1ccc(-n2c3nc(=O)[nH]c(=O)c-3cc3cc([N+](=O)[O-])ccc32)cc1 | -9 | 0 | -9 | 51* | 108 | i
O=C1C2CCCCN2C(=O)N1CCCCN1CCN(c2cccc(C(F)(F)F)c2)CC1 (stereo not drawn) | 4 | x | x | 59* | 70 | i
OC(CNCc1cccc(Cl)c1)c1ccccc1 (stereo not drawn) | 5 | 0 | -3 | -8 | 115 | i
COc1ccc(N2CCN(C(=O)c3cc(C)oc3C)CC2)cc1 | 5 | 1 | -2 | 3 | x | x
COc1ccc(C(=O)C(CCC(CNC(C)(C)C)C(=O)c2ccc(OC)cc2)CNC(C)(C)C)cc1 (stereo not drawn) | 3 | 1 | -5 | 54* | 80 | i
CCOc1cc(CNCC(O)c2ccccc2)cc(Cl)c1OC (stereo not drawn) | -5 | 0 | 2 | 0 | 110 | i
Cn1nc(-c2ccc(C(=O)NCCO)cc2)c2ccccc2c1=O | -3 | 0 | 6 | -5 | 111 | i
CC(NC(=O)COC(=O)c1ccccc1F)C1CC2CCC1C2 (stereo not drawn) | 7 | 0 | -3 | -2 | x | x
O=C(C(c1ccccc1)c1ccccc1)N1CCN(c2ccccn2)CC1 | -9 | 1 | -7 | 113* | 16* | i
COc1ccc(OCC(=O)Nc2ccc(NC(=O)c3cccs3)cc2)cc1 | -7 | 0 | -1 | 54* | 74 | i
SMILES | dFosB activator | Bfl-1 A1 inh | Dyrk1A ADPGlo | Beta2AR agonist | Beta2AR ag CP1 | B2AR FAP counter
N#Cc1ccc(C(=O)Nc2cc(S(=O)(=O)Nc3ccc(Cl)cc3)ccc2N2CCCCC2)cc1 | 7 | 1 | -4 | 44* | 103 | i
O=C(c1ccc(OC2CCN(Cc3ccccc3C(F)(F)F)CC2)cc1)N1CCCCC1 | -13 | 0 | 0 | 1 | 104 | i
CCc1ccc(N(CC(=O)NC(C)(C)C)C(=O)CCC(=O)Nc2ccccn2)cc1 | -3 | 1 | 0 | -3 | x | x
CCN(CC)CCNc1ncnc2c1sc1nc(N3CCCC3)c3c(c12)CC(C)(C)OC3 | 23* | 0 | 5 | 65* | 96 | i
O=C(Nc1cc(S(=O)(=O)Nc2ccc(Cl)cc2)ccc1N1CCCCC1)c1ccc(F)cc1 | -9 | 0 | -6 | 8 | x | x
COc1ccc(-c2cc(C)no2)cc1S(=O)(=O)N1CCOc2ccc(Cl)cc21 | u | -2 | x | 46* | 121 | i
COc1cccc(OCc2nnc(-c3cccs3)o2)c1 | -13 | 1 | 0 | 50* | 58* | i
C=CCn1c(SCC(=O)Nc2ccc(-c3nc4ccc(C)cc4s3)cc2)nnc1-c1ccncc1 | 5 | 0 | 0 | 58* | 104 | i
O=C(c1ccc(OC2CCN(Cc3cccc(OCCO)c3)CC2)cc1)N1CCCC1 | -4 | 1 | x | 2 | 111 | i
CCN(CC)C(=O)NC1CCCCCCC1 | 0 | 0 | -5 | -5 | x | x
O=C(Nc1cccc([N+](=O)[O-])c1)c1ccccc1 | -7 | -2 | 2 | 3 | x | x
CN(C)/C=C1\C(=O)ON=C1c1ccccc1 | 4 | 0 | 4 | 10 | x | x
OC(CNCc1ccccc1)c1ccccc1 (stereo not drawn) | 5 | 0 | 12 | -5 | 110 | i
COc1ccc(Cn2nc(-c3ccccc3)c(N3CCCCC3)cc2=O)cc1 | -7 | 0 | -1 | 108* | 38* | i
COCCN(C(=O)c1cc(Cl)nc2ccccc12)c1c(N)n(Cc2ccccc2)c(=O)[nH]c1=O | -3 | 1 | x | -1 | x | x
CC(C)NC(=O)N(C)C[C@@H]1Oc2ccc(NC(=O)CCN3CCOCC3)cc2CC(=O)N([C@@H](C)CO)C[C@@H]1C | -9 | -1 | -3 | 0 | x | x
O=[N+]([O-])c1ccc(CSc2nnc(-c3cccnc3)o2)cc1 | -7 | 1 | -5 | -5 | x | x
CCc1ccc(OCc2nnc(-c3ccccc3Br)o2)cc1 | -1 | -1 | x | -2 | 92 | i
CCOc1ccccc1C(=O)NCC(=O)OCc1csc(CC(=O)Nc2ccc(C)cc2)n1 | -2 | 0 | 1 | 85* | 12* | i
C=CCn1c(SCc2ccc(F)cc2)nnc1-c1sc2nc(C)cc(C)c2c1N | -6 | 4 | 6 | 109* | 28* | i
O=C(COc1ccc(F)cc1)N(Cc1cccc(Br)c1)C1CCS(=O)(=O)C1 (stereo not drawn) | -11 | -1 | -4 | 53* | 109 | i
CC(C)(C)NC(=S)NNC(=O)c1cccc(Br)c1 | -2 | -1 | 3 | -11 | 113 | i
CC(C)Cn1c(=O)c(C(=O)Nc2ccccc2S(N)(=O)=O)c(O)c2ccccc21 | 1 | -2 | 5 | 0 | x | x
COc1ccc(C(=O)NC(CCSC)C(=O)NCc2nnc3ccccn23)cc1 (stereo not drawn) | 1 | x | 6 | -3 | x | x
O=C(Nc1cccc2ccccc12)/C(=C\c1cccc([N+](=O)[O-])c1)NC(=O)c1cccs1 | -1 | -1 | -15 | 3 | x | x
